Outcome data for three compounds are collected here from PubChem BioAssay AID652040 (Broad Institute, 2013).

Potency and affinity values are given separately. Activity calls are given as the source filed them.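 How the source made its calls: active means falling luciferase signal whose fitted half-maximal concentration is at most twice the top tested dose; inconclusive means flat inhibition between 30 and 70% or a poor curve fit; inactive means the rest.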

The nature of this assay: off-target signal loss in HeLa-CEM21 co-culture – HeLa F-luc CTL cells, cherry-picked, counter-screen for HIV-1 Env fusion inhibitor project, dose response (AID 652040).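 Further: more negative values mean stronger loss of luciferase signal.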 As to conditions: HeLa-F-luc CTL cells with CEM21, firefly luciferase counterscreen; series mostly up to 35 µM. In general terms: The purpose of a counterscreen is to sort out artefacts and off-target activity.
For the compound `CCC(=NCc1ccc(F)cc1)c1c(O)n(C)c(=O)n(C)c1=O`, the outcome was inactive.

Regarding `Cn1nc(-c2ccc(OCC(=O)N3CCN(Cc4ccccc4)CC3)cc2)c2ccccc2c1=O`, the result was inactive.

Regarding `CCC(=NCCc1c[nH]c2ccccc12)c1c(O)n(C)c(=O)n(C)c1=O`, the call was inactive.
